# Experimental data as given in PubChem BioAssay (NCI).
# Compounds without any hit were thinned out: in the full panel of roughly 79,000, 15% have a hit. The source made the active and inactive calls. Rule as the data show it: active = growth inhibition above about 70%; inactive = the rest.
# Test: NCI Yeast Anticancer Drug Screen. Data for the rad50 strain (AID 155);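 also: 0% = growth of vehicle-only cultures of the same strain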
# Details: S. cerevisiae rad50 strain growth inhibition; at 5.0 µM (retest, dose inferred, filed as 0.5); active compounds read high
# Procedure, shortened: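 Growth of the mutant yeast was measured after compound exposure and referenced to vehicle-treated cultures.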
row,Compound,growth inhibition
1,O=Nc1c(O)ccc2ccccc12.[Fe].[Na+],7% (inactive)
2,CC(C)Cc1ncc(CC(C)C)n(O)c1=O,34% (inactive)
3,COc1ccc2c(c1)CCc1c-2ccc(C)c1CCC(=O)O,5% (inactive)
4,COc1ccc(/C=C(\C#N)c2ccccc2)cc1OC,0% (inactive)
5,CCC(=O)OCC(=O)c1ccc(-c2ccccc2)cc1,-9% (inactive)
6,C=C1CC(c2ccc(OCCCN3C(=O)c4ccccc4C3=O)c(OC)c2)OC1=O (stereo not given),-9% (inactive)
7,N[C@H](C(=O)O)[C@@H]1CC(Cl)=NO1,63% (inactive)
8,Cc1ccc2c(c1)[n+]([O-])c(N)c(C#N)[n+]2[O-],0% (inactive)
9,Cc1cc(O)c2c(c1)C(=O)c1c(c(O)cc(O)c1-c1c(O)cc(O)c3c1C(=O)c1cc(C)cc(O)c1C3=O)C2=O,14% (inactive)
10,CC(=O)c1csc2c1C(=O)c1scc(C(C)=O)c1C2=O,26% (inactive)
11,CCC(CCCN(CC)CCc1ccccc1)OC(=O)c1cc(OC)c(OC)c(OC)c1 (stereo not given),5% (inactive)
12,COC(CCC[N+](C)(C)C)CC[N+](C)(C)C (stereo not given),11% (inactive)
13,CCC(=O)c1ccc2ccc3ccccc3c2c1,6% (inactive)
14,CN(C)c1nc(N(C)C)oc(=[N+](C)C)n1,-2% (inactive)
15,COc1ccc(Cc2ccc(N)cc2)cc1,-149% (inactive)
16,CN(C)CC(CN(C)C)C(=O)c1ccc(Oc2ccccc2)cc1,75% (active)
17,C1C2OC2C2C1C1CC2C2OC12 (stereo not given),1% (inactive)
18,Nc1ccc2c(c1)[nH]c(=O)c1cccc(Cl)c12,-32% (inactive)
19,COc1cccc(C2c3cc4c(cc3OC(Nc3ccccc3)C2C)OCO4)c1O (stereo not given),-8% (inactive)
20,Cc1cc(SC#N)cc(C)c1O,6% (inactive)

row,Compound,growth inhibition
1,CCN(CC)CCCNc1ncc(C)c2c1c1ccc3c(O)cccc3c1n2C,22% (inactive)
2,O=C1c2ccccc2C(O)(C#Cc2ccccc2)c2cnccc21 (stereo not given),-6% (inactive)
3,CC(=O)Nc1nnc(C)s1,0% (inactive)
4,CC1CN(CC(O)c2ccc(Br)cc2)CC(C)O1 (stereo not given),13% (inactive)
5,O=C(C=P(c1ccccc1)(c1ccccc1)c1ccccc1)CC(=S)CC(=O)C=P(c1ccccc1)(c1ccccc1)c1ccccc1,31% (inactive)
6,CN(C)CCC(/C=C/c1ccccc1)=N\Nc1ccc(Cl)cc1Cl,66% (inactive)
7,Oc1c(Cl)cc(Br)cc1Cl,44% (inactive)
8,Cc1ccc2c(ccc(CC(=S)[S-])[n+]2C)c1,10% (inactive)
9,Cc1ccc2c(c1)C(=O)N(CC[P+](c1ccccc1)(c1ccccc1)c1ccccc1)C2=O,81% (active)
10,Nc1ncnc2c1c(-c1ccccc1)cn2-c1ccc(Cl)cc1,5% (inactive)
11,Nc1nnc(-c2cc([N+](=O)[O-])cc([N+](=O)[O-])c2)o1,-16% (inactive)
12,COc1cc2c(cc1OC)C(Cl)C(c1ccc(F)cc1)=C2Cl (stereo not given),-23% (inactive)
13,COc1ccc(C2Oc3c(cccc3OC)C=C2[N+](=O)[O-])cc1 (stereo not given),20% (inactive)
14,O=C(O)c1cc2cc3ccccc3cc2cc1O,-1% (inactive)
15,Oc1ccc2ccc3ccccc3c2c1,5% (inactive)
16,COC(=O)c1ccc(OC)cc1,2% (inactive)
17,Clc1ccc2c(NCCCCCCNc3ccnc4cc(Cl)ccc34)ccnc2c1,2% (inactive)
18,COc1ccc(C2C3=C(CCC(CN(C)C)C3=O)OC3=C2C(=O)C(CN(C)C)CC3)cc1 (stereo not given),-17% (inactive)
19,CC(C)CC(NC(=O)COc1c(Cl)cc(Cl)c(Cl)c1Cl)C(=O)O (stereo not given),0% (inactive)
20,Cc1nc2c(=O)[nH]c3ccc(Cl)cc3c2o1,3% (inactive)

# Same assay, conditions: S. cerevisiae rad50 strain growth inhibition; at 50.0 µM (retest, dose inferred, filed as 5.0); active compounds read high
row,Compound,growth inhibition
1,O=Nc1c(O)ccc2ccccc12.[Fe].[Na+],97% (active)
2,CC(C)Cc1ncc(CC(C)C)n(O)c1=O,97% (active)
3,COc1ccc2c(c1)CCc1c-2ccc(C)c1CCC(=O)O,99% (active)
4,COc1ccc(/C=C(\C#N)c2ccccc2)cc1OC,55% (inactive)
5,CCC(=O)OCC(=O)c1ccc(-c2ccccc2)cc1,-20% (inactive)
6,C=C1CC(c2ccc(OCCCN3C(=O)c4ccccc4C3=O)c(OC)c2)OC1=O (stereo not given),97% (active)
7,N[C@H](C(=O)O)[C@@H]1CC(Cl)=NO1,97% (active)
8,Cc1ccc2c(c1)[n+]([O-])c(N)c(C#N)[n+]2[O-],97% (active)
9,Cc1cc(O)c2c(c1)C(=O)c1c(c(O)cc(O)c1-c1c(O)cc(O)c3c1C(=O)c1cc(C)cc(O)c1C3=O)C2=O,60% (inactive)
10,CC(=O)c1csc2c1C(=O)c1scc(C(C)=O)c1C2=O,48% (inactive)
11,CCC(CCCN(CC)CCc1ccccc1)OC(=O)c1cc(OC)c(OC)c(OC)c1 (stereo not given),17% (inactive)
12,COC(CCC[N+](C)(C)C)CC[N+](C)(C)C (stereo not given),81% (active)
13,CCC(=O)c1ccc2ccc3ccccc3c2c1,60% (inactive)
14,CN(C)c1nc(N(C)C)oc(=[N+](C)C)n1,-13% (inactive)
15,COc1ccc(Cc2ccc(N)cc2)cc1,78% (active)
16,CN(C)CC(CN(C)C)C(=O)c1ccc(Oc2ccccc2)cc1,99% (active)
17,C1C2OC2C2C1C1CC2C2OC12 (stereo not given),-3% (inactive)
18,Nc1ccc2c(c1)[nH]c(=O)c1cccc(Cl)c12,89% (active)
19,COc1cccc(C2c3cc4c(cc3OC(Nc3ccccc3)C2C)OCO4)c1O (stereo not given),97% (active)
20,Cc1cc(SC#N)cc(C)c1O,65% (inactive)

row,Compound,growth inhibition
1,CCN(CC)CCCNc1ncc(C)c2c1c1ccc3c(O)cccc3c1n2C,62% (inactive)
2,O=C1c2ccccc2C(O)(C#Cc2ccccc2)c2cnccc21 (stereo not given),96% (active)
3,CC(=O)Nc1nnc(C)s1,-3% (inactive)
4,CC1CN(CC(O)c2ccc(Br)cc2)CC(C)O1 (stereo not given),30% (inactive)
5,O=C(C=P(c1ccccc1)(c1ccccc1)c1ccccc1)CC(=S)CC(=O)C=P(c1ccccc1)(c1ccccc1)c1ccccc1,71% (active)
6,CN(C)CCC(/C=C/c1ccccc1)=N\Nc1ccc(Cl)cc1Cl,87% (active)
7,Oc1c(Cl)cc(Br)cc1Cl,95% (active)
8,Cc1ccc2c(ccc(CC(=S)[S-])[n+]2C)c1,41% (inactive)
9,Cc1ccc2c(c1)C(=O)N(CC[P+](c1ccccc1)(c1ccccc1)c1ccccc1)C2=O,89% (active)
10,Nc1ncnc2c1c(-c1ccccc1)cn2-c1ccc(Cl)cc1,26% (inactive)
11,Nc1nnc(-c2cc([N+](=O)[O-])cc([N+](=O)[O-])c2)o1,-2% (inactive)
12,COc1cc2c(cc1OC)C(Cl)C(c1ccc(F)cc1)=C2Cl (stereo not given),0% (inactive)
13,COc1ccc(C2Oc3c(cccc3OC)C=C2[N+](=O)[O-])cc1 (stereo not given),96% (active)
14,O=C(O)c1cc2cc3ccccc3cc2cc1O,32% (inactive)
15,Oc1ccc2ccc3ccccc3c2c1,99% (active)
16,COC(=O)c1ccc(OC)cc1,-1% (inactive)
17,Clc1ccc2c(NCCCCCCNc3ccnc4cc(Cl)ccc34)ccnc2c1,90% (active)
18,COc1ccc(C2C3=C(CCC(CN(C)C)C3=O)OC3=C2C(=O)C(CN(C)C)CC3)cc1 (stereo not given),-7% (inactive)
19,CC(C)CC(NC(=O)COc1c(Cl)cc(Cl)c(Cl)c1Cl)C(=O)O (stereo not given),8% (inactive)
20,Cc1nc2c(=O)[nH]c3ccc(Cl)cc3c2o1,60% (inactive)
